Experiments:
Test in all cases: PBM binding z-score (relative to random genomic background probes); higher = stronger binding; sequences stand for … in GC…GCGATTGACAGCGTAGAATGAAGG
[1] = system: PPARg:RXRa DBDmut IVT, anti-RXR (DBD mutation: RXRa K156A/R161A, NR concentration 270 nM, RXRa partner concentration 90 nM)
Procedure, shortened: (§1)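 Antibodies against each partner of ligand-free nuclear receptor dimers (one per run) detected binding on custom Agilent 4×180K protein-binding microarrays after 1 h incubation. The double-stranded probes had 34-nt variable regions carrying direct-repeat seeds, single-nucleotide variants, half-site ablations and random human genomic background sequences. Binding z-scores, from regression-normalized fluorescence, use the random background probes as reference.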

[2] = system: PPARg:RXRa IVT, anti-PPARg (NR concentration 270 nM, RXRa partner concentration 90 nM)
Procedure, shortened: as §1

[3] = system: PPARg DBDmut:RXRa IVT, anti-PPARg (DBD mutation: PPARg1 K132A/R137A, NR concentration 270 nM, RXRa partner concentration 90 nM)
Procedure, shortened: as §1

[4] = system: PPARg DBDmut IVT, anti-PPARg (DBD mutation: PPARg1 K132A/R137A, NR concentration 270 nM)
Procedure, shortened: as §1

[5] = system: PPARg homodimer (NR concentration 180 nM)
Procedure, shortened: as §1

[6] = system: PXR:RXRa (NR concentration 270 nM, RXRa partner concentration 90 nM)
Procedure, shortened: as §1

[7] = system: PXR homodimer (NR concentration 270 nM)
Procedure, shortened: as §1

[8] = system: RARa:RXR (NR concentration 270 nM, RXRa partner concentration 90 nM)
Procedure, shortened: as §1

[9] = system: RARa homodimer (NR concentration 270 nM)
Procedure, shortened: as §1

[10] = system: RARb:RXRa (NR concentration 270 nM, RXRa partner concentration 90 nM)
Procedure, shortened: as §1

[11] = system: RARb homodimer (NR concentration 270 nM)
Procedure, shortened: as §1

[12] = system: RARg:RXRa (NR concentration 270 nM, RXRa partner concentration 90 nM)
Procedure, shortened: as §1

[13] = system: RARg homodimer (NR concentration 270 nM)
Procedure, shortened: as §1

[14] = system: RXRa DBDmut IVT, anti-RXR (DBD mutation: RXRa K156A/R161A, NR concentration 90 nM)
Procedure, shortened: as §1

[15] = system: RXRa homodimer (NR concentration 180 nM)
Procedure, shortened: as §1

[16] = system: THRa:RXRa (NR concentration 90 nM, RXRa partner concentration 90 nM)
Procedure, shortened: as §1

[17] = system: THRa homodimer (NR concentration 90 nM)
Procedure, shortened: as §1

[18] = system: VDR homodimer (NR concentration 270 nM)
Procedure, shortened: as §1

Sequence	PBM binding z-score [1]	PBM binding z-score [2]	PBM binding z-score [3]	PBM binding z-score [4]	PBM binding z-score [5]	PBM binding z-score [6]	PBM binding z-score [7]	PBM binding z-score [8]	PBM binding z-score [9]	PBM binding z-score [10]	PBM binding z-score [11]	PBM binding z-score [12]	PBM binding z-score [13]	PBM binding z-score [14]	PBM binding z-score [15]	PBM binding z-score [16]	PBM binding z-score [17]	PBM binding z-score [18]
CCTAGTTGGTCATGGTCACACACGCTATAGGTAC	1.53	1.72	0.378	0.935	0.845	0.223	0.732	0.207	1.39	1.46	1.56	1.06	1.54	0.565	0.699	0.458	0.619	0.905
CCTACTGGGCCATCAGGTCATTGAAATCAACGTT	4.17	4.91	-0.467	-0.409	0.78	1.25	0.298	1.68	0.289	2.04	2.46	1.85	2.14	0.155	1.18	3.07	2.88	1.02
CAAACTAGGTCAAAGGTCATAGTCGAGCCAACCA	8.7	9.39	3.36	4.08	5.55	7.06	1.04	8.82	2.53	5.59	5.28	8.65	6.91	2.92	10.3	4.84	1.91	3.55
CGAACTAGGTCATTGACAGGACACTGAATAGTAA	8.02	7.96	2	1.46	2.02	1.66	0.493	2.18	0.218	3.69	2.8	4.6	3.84	2.58	2.46	3.03	1.06	1.18
CCTTACGGGTCACTCCAGGTTATAGCCTCGGAGT	2.45	3.8	-1.39	-0.526	1.18	4.66	0.0423	3.43	0.55	3.64	3.1	4.3	4.02	1.01	4.02	5.14	0.467	1.13
GCGACTGGGGCATCAGCAGGTTAACATAACTTAA	3.98	3.26	-0.488	-1.04	0.292	0.289	-0.239	0.486	-0.18	0.898	1.03	1.09	0.785	-0.118	0.5	1.04	-0.291	-0.312
CGAACTAGGTCATTGACAGGACGGTGAATAGTAA	8.29	8.22	1.89	0.528	0.985	1.12	-0.168	1.81	0.0523	3.63	2.33	4.09	4.33	2.13	2.59	2.58	0.313	0.872
CGTGCAAGGTCAAAGGTCAGTGAAGAGATGACGG	4.05	5.94	1.68	0.658	4.64	7.09	1.48	8.94	1.9	5.91	5.61	8.84	8.41	4.08	10.3	4.91	2.23	3.9
CCGACTGGGACAAAGGTTACCATACTCAGTACGA	3.26	5.21	0.234	0.111	1.47	1.51	-0.265	2.39	0.207	2.03	1.88	2.42	1.43	0.478	2.21	1.75	0.208	-0.0207
AGAACGAGGGCACGCTGAGTTGAGAGCAGAGTAG	4.1	3.68	0.22	0.203	0.469	1.01	0.0274	1.35	-0.318	2.54	1.24	2.01	2.05	1.81	1.57	1.95	-0.054	1.29
TCTTGTTGATCAGCAGGTTAAGAAAGCTGGCCAA	1.56	0.0637	-0.302	-0.327	-0.0408	0.332	-0.115	0.447	-0.41	0.288	0.158	-0.129	-0.598	0.635	0.257	0.181	-0.779	-0.748
TTACCAAGGTGAAAGATCGTTGATGCACGCCTTG	1.56	2.99	0.596	0.116	0.393	0.0637	-0.296	0.393	-0.301	1.23	0.0757	0.744	0.398	-0.161	1.06	1.42	0.109	-0.339
CCATACAGGTGAAAGGTAACTCAGTCTGGTACGC	4.44	4.52	0.453	0.514	1.27	1.12	0.206	1.99	0.894	1.44	0.92	1.41	0.917	0.261	2.32	1.08	0.069	-0.101
GCTTGTAGATCAAGGTTAAAAAAGACTAAGCTAA	1.05	1.23	0.281	0.272	0.282	0.574	-0.0589	1.15	0.0785	0.688	0.0487	0.373	0.226	0.0617	0.736	1.14	-0.222	0.0143
ATCTCTAGGTAAAGTCCAGTGAAAGATCGATAGA	2.45	1.54	1.13	0.971	0.584	-0.13	0.187	-0.113	0.971	0.414	0.254	0.207	0.536	0.396	-0.0378	0.245	0.0822	0.0331
TCATATAGGTAAAGGTGAAACTCGAACGATATGA	4.08	4.59	1.59	2.12	1.36	1.13	-0.357	1.76	0.238	2.05	1.6	1.84	1.54	0.648	2.47	1.57	-0.601	-0.375

Sequence	PBM binding z-score [1]	PBM binding z-score [2]	PBM binding z-score [3]	PBM binding z-score [4]	PBM binding z-score [5]	PBM binding z-score [6]	PBM binding z-score [7]	PBM binding z-score [8]	PBM binding z-score [9]	PBM binding z-score [10]	PBM binding z-score [11]	PBM binding z-score [12]	PBM binding z-score [13]	PBM binding z-score [14]	PBM binding z-score [15]	PBM binding z-score [16]	PBM binding z-score [17]	PBM binding z-score [18]
CGAACTAGGTCAGAACAGGACAGTGGAGGATGAT	7.32	7.18	1.32	0.317	0.748	0.65	-0.155	0.722	0.321	2.99	2.31	2.47	3.32	0.671	1.4	3.33	0.46	0.198
CCAGCTAGGTCATGGTCAGCTAATCTACAGTATG	4.7	4.17	0.901	0.516	1.52	1.12	-0.327	2.34	0.48	3.97	3.2	3.81	4.16	1.61	2.86	2.8	1.25	0.247
CCGAGAAGGTTATGGGGCATTCAGGCAACGGTGA	0.959	1.38	-0.265	-0.895	1.08	0.668	0.111	1.54	-0.0567	2.08	1.61	1.84	1.38	0.364	2.23	1.3	0.0713	0.22
CCGACTGGGGCATAAGCTTACCATAAGCCAGCCC	2.59	1.57	-1.09	-1.16	-0.394	-0.775	-0.649	-0.694	-0.632	-0.11	-0.773	-0.376	-0.313	0.074	-0.312	-0.645	-1.06	-0.947
ATATGTAGGTTATCGCGTCATTCAGTTTGCGCAT	7.52	6.92	1.88	2.41	0.975	0.655	0.292	0.918	0.606	0.976	0.515	0.647	0.634	0.806	1.03	0.388	0.235	0.254
AGAACGAGCGCAATGAGTTGATAGCACGGGTGGC	-0.343	-0.563	0.051	-0.552	0.0308	-0.486	-0.247	-0.449	-0.49	-0.312	-0.96	-0.134	-0.287	-0.213	-0.0749	-0.609	-1.01	0.00307
CAGCCTAGGTCAGGGCGAGTATAGGAGGAACGTT	1.68	1.54	-1.19	-1.55	0.665	0.305	-0.665	1.11	-0.626	3.19	2.44	3.08	3.72	0.0681	1.76	2.03	0.0582	-0.499
TCTTGTGGATCAAGCAGGTTAAGAAAGCCTGAGT	1.46	0.177	-0.713	0.262	-0.187	0.422	0.248	0.506	-0.587	0.161	0.266	-0.132	-0.515	0.604	0.211	0.309	-0.303	0.15
CCTCCAAGGTCAGAGAGGTCAGTGAATGCCGAGT	2.56	2.91	-0.128	-1.11	3.5	5.94	10.8	4.82	0.862	5.18	5.51	6.2	6.87	3.18	5.37	4.36	2.59	4.62
CCGAGTTGGTCAGGAGGTCACACACCGGATATGA	0.95	2.61	0.01	0.0417	3.62	4.53	1.31	4.71	1.54	3.66	4.31	5.33	4.41	1.8	4.96	3.47	2.02	3.09
TCTAGTTGGTCACGGAGGTCACACAAGACGGGTA	2.31	4.34	0.505	0.71	2.71	4.55	1.16	4.17	1.37	3.87	4.03	4.88	4.81	1.22	4.67	3.75	2.37	3.03
TATACAGGGTCAAAGGCCCGAGTACGAATGTCGA	1.95	4.09	1.37	0.769	1.13	3.57	0.0932	4.41	0.102	4.33	2.83	5.28	4.67	2.83	5.91	3.23	0.794	2.5
ACTATTAGTTGACTTAGCGCAACCGATACGACGC	0.0649	0.107	1.97	1.39	-0.0684	-0.103	0.0644	-0.262	0.57	0.104	-0.331	0.0723	0.494	0.553	0.244	-0.258	-0.16	0.12
AGAACGAGGGCCATGAGTTGATAGCACGGGTGGC	0.174	0.141	-0.382	0.0603	-0.217	0.118	-0.232	-0.375	-0.362	0.632	0.111	0.395	0.308	-0.019	0.448	-0.138	-0.79	0.371
TAGCCTAGGTCAGATCGGACCAGTATACGCTATA	0.812	1.36	0.21	0.399	0.0652	0.377	-0.37	1.48	-0.814	2.85	1.86	2.7	3.46	-0.00524	1.46	2.55	-0.155	-0.597
